# In the supplement of paper PMC11628255, “Interference of metal ions on the bioluminescent signal of firefly, Renilla, and NanoLuc luciferases in high-throughput screening assays” (Frontiers in Chemistry, 2024):
# ± gives the standard deviation of the averaged measurements.
# System: NanoLuc luciferase (NLuc)
# Experiment: residual bioluminescent signal relative to negative control without GSH; higher = less interference (more residual luciferase signal)
# Settings: screening conditions buffer
# Protocol: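 Selected metal salts at 3-4 concentrations tested on purified FLuc, NLuc or RLuc in screening buffer with 0, 0.2 or 2 mM glutathione added; 10 min enzyme pre-incubation at RT, luminescence 10 min after substrate. Signal normalised to negative control without GSH (% N_VALUE); triplicate wells.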
# [1] = metal salt concentration 1 mM, glutathione 0 mM
# [2] = metal salt concentration 1 mM, glutathione 0.2 mM
# [3] = metal salt concentration 1 mM, glutathione 2 mM
# [4] = metal salt concentration 0.001 mM, glutathione 0 mM
# [5] = metal salt concentration 0.001 mM, glutathione 0.2 mM
# [6] = metal salt concentration 0.001 mM, glutathione 2 mM
smiles,measurement,setting,value
O=[N+]([O-])[O-].O=[N+]([O-])[O-].[Cu+2] [copper(II) nitrate],residual bioluminescent signal,"metal salt concentration 0.0005 mM, glutathione 0 mM",104 ± 4.1%
same,residual bioluminescent signal,"metal salt concentration 0.0005 mM, glutathione 0.2 mM",106 ± 5.4%
same,residual bioluminescent signal,"metal salt concentration 0.0005 mM, glutathione 2 mM",89.3 ± 3.6%
same,residual bioluminescent signal,"metal salt concentration 0.017 mM, glutathione 0 mM",101 ± 7.7%
same,residual bioluminescent signal,"metal salt concentration 0.017 mM, glutathione 0.2 mM",104 ± 6.7%
same,residual bioluminescent signal,"metal salt concentration 0.017 mM, glutathione 2 mM",92.9 ± 4.8%
same,residual bioluminescent signal,"metal salt concentration 0.02 mM, glutathione 0 mM",86.4 ± 3.7%
same,residual bioluminescent signal,"metal salt concentration 0.02 mM, glutathione 0.2 mM",98 ± 2.7%
same,residual bioluminescent signal,"metal salt concentration 0.02 mM, glutathione 2 mM",84.1 ± 2.6%
same,residual bioluminescent signal,[1],0.661 ± 0.17%
same,residual bioluminescent signal,[2],1.03 ± 0.57%
same,residual bioluminescent signal,[3],68.9 ± 7.9%
O=[N+]([O-])[O-].O=[N+]([O-])[O-].[Zn+2] [zinc nitrate],residual bioluminescent signal,[4],98.9 ± 6.3%
same,residual bioluminescent signal,[5],103 ± 6.2%
same,residual bioluminescent signal,[6],89.6 ± 2.3%
same,residual bioluminescent signal,"metal salt concentration 0.174 mM, glutathione 0 mM",50.9 ± 6%
same,residual bioluminescent signal,"metal salt concentration 0.174 mM, glutathione 0.2 mM",72.7 ± 2.8%
same,residual bioluminescent signal,"metal salt concentration 0.174 mM, glutathione 2 mM",77.5 ± 7.3%
same,residual bioluminescent signal,[1],34.2 ± 8.5%
same,residual bioluminescent signal,[2],42.1 ± 1.7%
same,residual bioluminescent signal,[3],63.9 ± 1.7%
same,residual bioluminescent signal,"metal salt concentration 5 mM, glutathione 0 mM",5.95 ± 1.4%
same,residual bioluminescent signal,"metal salt concentration 5 mM, glutathione 0.2 mM",7.9 ± 2.7%
same,residual bioluminescent signal,"metal salt concentration 5 mM, glutathione 2 mM",12.4 ± 2.1%
O=[N+]([O-])[O-].[Ag+] [silver nitrate],residual bioluminescent signal,[4],98.9 ± 6.8%
same,residual bioluminescent signal,[5],102 ± 1.4%
same,residual bioluminescent signal,[6],90.9 ± 4.7%
same,residual bioluminescent signal,"metal salt concentration 0.0114 mM, glutathione 0 mM",15.6 ± 8%
same,residual bioluminescent signal,"metal salt concentration 0.0114 mM, glutathione 0.2 mM",106 ± 1.6%
same,residual bioluminescent signal,"metal salt concentration 0.0114 mM, glutathione 2 mM",85.33 ± 0.82%
same,residual bioluminescent signal,"metal salt concentration 0.05 mM, glutathione 0 mM",2.78 ± 0.95%
same,residual bioluminescent signal,"metal salt concentration 0.05 mM, glutathione 0.2 mM",107 ± 4.8%
same,residual bioluminescent signal,"metal salt concentration 0.05 mM, glutathione 2 mM",85.7 ± 1%
same,residual bioluminescent signal,[1],3.17 ± 0.68%
same,residual bioluminescent signal,[2],15.2 ± 5.5%
same,residual bioluminescent signal,[3],82.48 ± 0.71%
